# Data as given in ChEMBL document CHEMBL1961873, “Compounds: GSK PKIS; Assays: Nanosyn kinase panel” (2012).
# What was measured:
# [1] = target: Fibroblast growth factor receptor 4 (Homo sapiens) (UniProt P22455); settings: at 1 µM;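 note: reported figure is the averaged percent inhibition of FGFR4, from the GSK PKIS kinase screening panel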
# [2] = target: Tyrosine-protein kinase Fgr (Homo sapiens) (UniProt P09769); settings: at 0.1 µM
# [3] = target: Tyrosine-protein kinase Fgr (Homo sapiens) (UniProt P09769); settings: at 1 µM
# [4] = target: Vascular endothelial growth factor receptor 1 (Homo sapiens) (UniProt P17948); settings: at 0.1 µM
# Vascular endothelial growth factor receptor 1 (Homo sapiens), sequence (P17948 whole entry): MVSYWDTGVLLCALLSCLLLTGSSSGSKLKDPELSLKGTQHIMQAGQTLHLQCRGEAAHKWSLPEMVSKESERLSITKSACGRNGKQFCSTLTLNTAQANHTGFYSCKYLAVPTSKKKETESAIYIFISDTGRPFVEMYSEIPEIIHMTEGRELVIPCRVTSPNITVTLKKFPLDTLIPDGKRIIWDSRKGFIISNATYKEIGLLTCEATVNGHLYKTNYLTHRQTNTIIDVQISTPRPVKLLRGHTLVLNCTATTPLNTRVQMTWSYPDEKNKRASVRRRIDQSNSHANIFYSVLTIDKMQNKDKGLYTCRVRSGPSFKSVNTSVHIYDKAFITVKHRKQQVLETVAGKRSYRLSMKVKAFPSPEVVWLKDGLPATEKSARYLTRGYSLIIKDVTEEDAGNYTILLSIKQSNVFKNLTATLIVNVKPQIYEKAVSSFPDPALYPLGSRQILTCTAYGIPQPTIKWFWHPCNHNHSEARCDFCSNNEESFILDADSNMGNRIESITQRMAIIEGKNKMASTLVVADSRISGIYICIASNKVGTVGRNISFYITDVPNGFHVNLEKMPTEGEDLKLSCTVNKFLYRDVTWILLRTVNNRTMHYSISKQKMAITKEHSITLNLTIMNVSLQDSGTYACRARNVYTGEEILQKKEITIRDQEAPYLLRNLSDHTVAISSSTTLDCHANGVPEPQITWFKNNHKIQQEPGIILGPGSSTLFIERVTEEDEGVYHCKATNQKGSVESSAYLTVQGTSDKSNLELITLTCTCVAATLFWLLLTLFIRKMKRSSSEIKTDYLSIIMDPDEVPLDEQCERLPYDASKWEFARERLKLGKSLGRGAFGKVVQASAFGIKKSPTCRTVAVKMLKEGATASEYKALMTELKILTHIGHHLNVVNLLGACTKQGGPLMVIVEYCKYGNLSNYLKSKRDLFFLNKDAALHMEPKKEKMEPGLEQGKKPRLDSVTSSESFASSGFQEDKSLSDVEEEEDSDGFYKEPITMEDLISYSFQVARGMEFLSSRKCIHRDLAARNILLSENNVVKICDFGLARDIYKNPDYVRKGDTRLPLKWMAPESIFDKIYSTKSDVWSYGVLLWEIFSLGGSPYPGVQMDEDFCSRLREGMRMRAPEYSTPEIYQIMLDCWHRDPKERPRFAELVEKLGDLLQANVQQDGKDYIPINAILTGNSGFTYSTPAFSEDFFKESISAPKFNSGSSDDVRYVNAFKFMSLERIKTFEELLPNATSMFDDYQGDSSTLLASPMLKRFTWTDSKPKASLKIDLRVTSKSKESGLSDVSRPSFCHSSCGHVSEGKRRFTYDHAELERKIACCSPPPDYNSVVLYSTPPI
# [5] = target: Vascular endothelial growth factor receptor 1 (Homo sapiens) (UniProt P17948); settings: at 1 µM
# [6] = target: Receptor-type tyrosine-protein kinase FLT3 (Homo sapiens) (UniProt P36888); settings: at 0.1 µM
# [7] = target: Receptor-type tyrosine-protein kinase FLT3 (Homo sapiens) (UniProt P36888); settings: at 1 µM
# [8] = system: T1, Receptor-type tyrosine-protein kinase FLT3 (Homo sapiens), P36888 [D835Y]; settings: at 0.1 µM
# T1 sequence (whole entry): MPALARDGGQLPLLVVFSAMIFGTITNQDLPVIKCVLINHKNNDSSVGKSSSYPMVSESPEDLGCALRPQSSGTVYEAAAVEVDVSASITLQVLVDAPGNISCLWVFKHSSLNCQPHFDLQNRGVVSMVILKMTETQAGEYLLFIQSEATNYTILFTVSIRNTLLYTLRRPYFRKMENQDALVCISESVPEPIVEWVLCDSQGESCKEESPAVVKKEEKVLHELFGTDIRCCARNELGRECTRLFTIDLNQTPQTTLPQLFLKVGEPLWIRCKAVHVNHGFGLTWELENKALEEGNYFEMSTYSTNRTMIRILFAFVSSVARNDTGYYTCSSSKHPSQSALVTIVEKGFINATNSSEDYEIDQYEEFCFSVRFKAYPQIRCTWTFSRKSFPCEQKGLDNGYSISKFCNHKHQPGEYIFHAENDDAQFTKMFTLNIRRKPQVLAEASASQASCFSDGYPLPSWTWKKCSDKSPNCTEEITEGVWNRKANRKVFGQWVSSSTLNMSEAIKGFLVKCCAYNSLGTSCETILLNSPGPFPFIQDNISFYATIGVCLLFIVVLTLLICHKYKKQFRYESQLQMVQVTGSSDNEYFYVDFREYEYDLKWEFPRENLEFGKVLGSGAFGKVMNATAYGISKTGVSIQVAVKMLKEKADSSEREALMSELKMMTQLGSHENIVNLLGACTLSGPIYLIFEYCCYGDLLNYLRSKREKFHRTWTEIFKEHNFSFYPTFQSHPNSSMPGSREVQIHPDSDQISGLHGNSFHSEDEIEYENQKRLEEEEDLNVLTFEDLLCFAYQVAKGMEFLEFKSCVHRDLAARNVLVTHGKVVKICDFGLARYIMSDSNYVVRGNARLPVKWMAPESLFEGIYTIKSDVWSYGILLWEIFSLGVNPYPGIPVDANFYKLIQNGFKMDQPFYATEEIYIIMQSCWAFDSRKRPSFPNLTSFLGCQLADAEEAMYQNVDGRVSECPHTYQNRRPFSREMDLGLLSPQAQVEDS
# [9] = target: Non-receptor tyrosine-protein kinase TYK2 (Homo sapiens) (UniProt P29597); settings: at 1 µM;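 note: values are mean percent inhibition of TYK2 kinase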
# [10] = target: T2, Tyrosine-protein kinase receptor TYRO3 (Homo sapiens) (UniProt Q06418); settings: at 0.1 µM
# T2 sequence (whole entry): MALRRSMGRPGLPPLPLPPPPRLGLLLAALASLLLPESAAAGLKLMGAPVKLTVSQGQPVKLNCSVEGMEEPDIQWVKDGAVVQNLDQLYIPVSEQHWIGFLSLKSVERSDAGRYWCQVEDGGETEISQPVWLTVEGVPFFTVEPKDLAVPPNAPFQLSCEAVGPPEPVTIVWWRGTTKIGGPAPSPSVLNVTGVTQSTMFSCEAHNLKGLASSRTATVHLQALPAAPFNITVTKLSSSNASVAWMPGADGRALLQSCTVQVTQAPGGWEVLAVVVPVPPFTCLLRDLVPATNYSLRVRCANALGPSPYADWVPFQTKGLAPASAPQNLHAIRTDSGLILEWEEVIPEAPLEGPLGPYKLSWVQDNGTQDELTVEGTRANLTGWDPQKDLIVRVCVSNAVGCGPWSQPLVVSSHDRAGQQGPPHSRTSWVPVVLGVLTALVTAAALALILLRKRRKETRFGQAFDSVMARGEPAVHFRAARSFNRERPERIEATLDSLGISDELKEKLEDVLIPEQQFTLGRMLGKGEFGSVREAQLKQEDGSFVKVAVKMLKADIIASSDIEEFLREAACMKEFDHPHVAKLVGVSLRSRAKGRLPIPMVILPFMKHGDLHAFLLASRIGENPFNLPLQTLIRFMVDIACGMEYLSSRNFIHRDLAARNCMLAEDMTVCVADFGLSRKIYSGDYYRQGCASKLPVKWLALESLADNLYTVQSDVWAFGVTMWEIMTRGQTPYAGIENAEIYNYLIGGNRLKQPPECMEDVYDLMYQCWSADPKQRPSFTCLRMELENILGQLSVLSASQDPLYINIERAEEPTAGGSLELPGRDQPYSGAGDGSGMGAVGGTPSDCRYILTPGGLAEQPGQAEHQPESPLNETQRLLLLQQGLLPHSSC
# [11] = target: T2, Tyrosine-protein kinase receptor TYRO3 (Homo sapiens); settings: at 1 µM
# [12] = target: Tyrosine-protein kinase Yes (Homo sapiens) (UniProt P07947); settings: at 0.1 µM
# Tyrosine-protein kinase Yes (Homo sapiens), sequence (P07947 2-543 limits assumed): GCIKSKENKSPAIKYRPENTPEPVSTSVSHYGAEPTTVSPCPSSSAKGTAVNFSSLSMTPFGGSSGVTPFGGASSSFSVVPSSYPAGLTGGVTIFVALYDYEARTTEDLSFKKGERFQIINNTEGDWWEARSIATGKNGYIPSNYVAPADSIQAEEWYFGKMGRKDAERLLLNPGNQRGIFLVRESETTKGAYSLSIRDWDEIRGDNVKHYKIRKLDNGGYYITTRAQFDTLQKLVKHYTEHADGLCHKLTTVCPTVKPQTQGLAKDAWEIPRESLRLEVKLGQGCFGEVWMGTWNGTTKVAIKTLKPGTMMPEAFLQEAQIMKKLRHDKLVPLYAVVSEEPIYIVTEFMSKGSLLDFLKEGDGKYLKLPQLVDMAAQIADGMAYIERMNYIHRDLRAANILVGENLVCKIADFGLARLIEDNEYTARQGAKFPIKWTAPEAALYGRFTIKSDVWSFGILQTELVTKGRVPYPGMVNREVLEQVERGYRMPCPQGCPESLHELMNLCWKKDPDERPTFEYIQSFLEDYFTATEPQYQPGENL
# [13] = target: Tyrosine-protein kinase Yes (Homo sapiens) (UniProt P07947); settings: at 1 µM
# [14] = target: T3, Tyrosine-protein kinase ZAP-70 (Homo sapiens) (UniProt P43403); settings: at 0.1 µM
# T3 sequence (whole entry): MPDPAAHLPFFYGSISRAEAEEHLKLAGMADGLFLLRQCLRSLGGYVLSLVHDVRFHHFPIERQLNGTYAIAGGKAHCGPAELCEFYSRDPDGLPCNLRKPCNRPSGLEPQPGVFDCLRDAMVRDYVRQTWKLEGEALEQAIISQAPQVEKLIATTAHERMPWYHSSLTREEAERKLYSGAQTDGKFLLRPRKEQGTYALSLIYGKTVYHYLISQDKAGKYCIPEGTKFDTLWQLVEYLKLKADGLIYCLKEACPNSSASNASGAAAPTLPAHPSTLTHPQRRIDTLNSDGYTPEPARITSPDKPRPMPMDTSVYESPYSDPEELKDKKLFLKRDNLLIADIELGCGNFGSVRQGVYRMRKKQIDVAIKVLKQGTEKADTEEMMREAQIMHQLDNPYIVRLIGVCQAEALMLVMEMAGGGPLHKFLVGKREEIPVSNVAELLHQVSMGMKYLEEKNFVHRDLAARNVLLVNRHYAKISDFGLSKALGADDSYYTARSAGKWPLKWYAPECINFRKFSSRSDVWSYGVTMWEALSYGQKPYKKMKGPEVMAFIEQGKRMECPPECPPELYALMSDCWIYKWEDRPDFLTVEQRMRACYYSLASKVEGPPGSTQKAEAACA
# [15] = target: Serine/threonine-protein kinase B-raf (Homo sapiens) (UniProt P15056); settings: at 0.1 µM
# Serine/threonine-protein kinase B-raf (Homo sapiens), sequence (P15056 whole entry): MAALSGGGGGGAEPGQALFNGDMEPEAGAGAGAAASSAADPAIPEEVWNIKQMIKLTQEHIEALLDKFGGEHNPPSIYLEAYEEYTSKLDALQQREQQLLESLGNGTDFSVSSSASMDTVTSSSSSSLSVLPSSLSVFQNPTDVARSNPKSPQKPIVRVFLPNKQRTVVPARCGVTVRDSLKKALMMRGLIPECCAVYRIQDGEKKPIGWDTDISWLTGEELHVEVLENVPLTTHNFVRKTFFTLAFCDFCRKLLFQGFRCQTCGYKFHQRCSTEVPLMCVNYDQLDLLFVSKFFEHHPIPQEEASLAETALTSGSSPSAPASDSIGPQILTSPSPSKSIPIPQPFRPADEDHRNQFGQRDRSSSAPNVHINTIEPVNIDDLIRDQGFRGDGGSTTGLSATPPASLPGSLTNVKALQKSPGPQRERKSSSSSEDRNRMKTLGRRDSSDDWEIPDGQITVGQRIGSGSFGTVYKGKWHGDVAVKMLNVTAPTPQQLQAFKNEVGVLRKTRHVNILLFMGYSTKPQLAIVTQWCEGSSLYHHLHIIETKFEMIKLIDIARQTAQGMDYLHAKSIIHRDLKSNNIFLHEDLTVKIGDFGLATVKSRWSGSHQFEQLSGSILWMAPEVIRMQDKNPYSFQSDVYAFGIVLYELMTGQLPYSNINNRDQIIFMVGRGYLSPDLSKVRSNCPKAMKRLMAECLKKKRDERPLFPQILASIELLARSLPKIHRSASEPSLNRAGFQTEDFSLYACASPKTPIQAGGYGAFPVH
# [16] = target: Serine/threonine-protein kinase B-raf (Homo sapiens) (UniProt P15056); settings: at 1 µM
# [17] = system: Serine/threonine-protein kinase B-raf (Homo sapiens), P15056 [V600E]; settings: at 0.1 µM
# Serine/threonine-protein kinase B-raf (Homo sapiens), P15056 [V600E], sequence (P15056 whole entry V600E): as the sequence (P15056 whole entry) above, with V600E counted along it
# [18] = system: Serine/threonine-protein kinase B-raf (Homo sapiens), P15056 [V600E]; settings: at 1 µM
# [19] = target: RAF proto-oncogene serine/threonine-protein kinase (Homo sapiens) (UniProt P04049); settings: at 0.1 µM;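 note: values are mean CRAF kinase inhibition from profiling of the GSK Published Kinase Inhibitor Set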
# RAF proto-oncogene serine/threonine-protein kinase (Homo sapiens), sequence (P04049 whole entry): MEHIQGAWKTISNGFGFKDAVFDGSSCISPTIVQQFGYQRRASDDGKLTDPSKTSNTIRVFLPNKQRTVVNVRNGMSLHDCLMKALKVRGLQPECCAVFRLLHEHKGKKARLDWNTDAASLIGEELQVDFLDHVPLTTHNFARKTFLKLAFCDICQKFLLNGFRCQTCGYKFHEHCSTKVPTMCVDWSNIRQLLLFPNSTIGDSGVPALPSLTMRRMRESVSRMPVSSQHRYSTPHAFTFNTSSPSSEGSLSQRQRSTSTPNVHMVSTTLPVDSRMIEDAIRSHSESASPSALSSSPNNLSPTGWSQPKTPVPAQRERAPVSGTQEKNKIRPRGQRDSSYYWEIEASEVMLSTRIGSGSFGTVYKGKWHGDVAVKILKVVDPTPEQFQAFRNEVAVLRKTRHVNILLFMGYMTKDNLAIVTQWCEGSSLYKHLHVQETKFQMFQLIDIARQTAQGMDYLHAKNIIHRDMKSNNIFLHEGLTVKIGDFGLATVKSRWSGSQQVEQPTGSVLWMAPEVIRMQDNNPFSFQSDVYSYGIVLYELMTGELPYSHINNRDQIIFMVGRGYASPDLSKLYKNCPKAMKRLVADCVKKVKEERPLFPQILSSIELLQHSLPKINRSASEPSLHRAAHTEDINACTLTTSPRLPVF
# [20] = target: T3, Tyrosine-protein kinase ZAP-70 (Homo sapiens); settings: at 1 µM
# Tyrosine-protein kinase Fgr (Homo sapiens), sequence (P09769 2-529 limits assumed): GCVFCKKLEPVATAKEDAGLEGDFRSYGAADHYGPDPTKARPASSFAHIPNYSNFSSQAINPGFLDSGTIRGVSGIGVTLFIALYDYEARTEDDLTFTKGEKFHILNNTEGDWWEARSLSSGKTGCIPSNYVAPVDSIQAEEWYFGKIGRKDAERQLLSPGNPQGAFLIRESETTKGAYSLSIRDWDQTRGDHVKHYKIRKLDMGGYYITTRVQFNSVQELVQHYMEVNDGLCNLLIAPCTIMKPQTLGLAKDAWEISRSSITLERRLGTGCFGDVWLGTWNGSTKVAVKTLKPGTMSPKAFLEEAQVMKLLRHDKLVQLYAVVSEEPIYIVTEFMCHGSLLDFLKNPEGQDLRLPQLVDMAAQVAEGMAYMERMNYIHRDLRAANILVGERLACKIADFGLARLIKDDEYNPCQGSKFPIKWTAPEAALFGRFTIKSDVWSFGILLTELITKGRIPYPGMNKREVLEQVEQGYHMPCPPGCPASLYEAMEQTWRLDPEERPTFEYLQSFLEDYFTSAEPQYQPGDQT
# Fibroblast growth factor receptor 4 (Homo sapiens), sequence (P22455 22-802 limits assumed): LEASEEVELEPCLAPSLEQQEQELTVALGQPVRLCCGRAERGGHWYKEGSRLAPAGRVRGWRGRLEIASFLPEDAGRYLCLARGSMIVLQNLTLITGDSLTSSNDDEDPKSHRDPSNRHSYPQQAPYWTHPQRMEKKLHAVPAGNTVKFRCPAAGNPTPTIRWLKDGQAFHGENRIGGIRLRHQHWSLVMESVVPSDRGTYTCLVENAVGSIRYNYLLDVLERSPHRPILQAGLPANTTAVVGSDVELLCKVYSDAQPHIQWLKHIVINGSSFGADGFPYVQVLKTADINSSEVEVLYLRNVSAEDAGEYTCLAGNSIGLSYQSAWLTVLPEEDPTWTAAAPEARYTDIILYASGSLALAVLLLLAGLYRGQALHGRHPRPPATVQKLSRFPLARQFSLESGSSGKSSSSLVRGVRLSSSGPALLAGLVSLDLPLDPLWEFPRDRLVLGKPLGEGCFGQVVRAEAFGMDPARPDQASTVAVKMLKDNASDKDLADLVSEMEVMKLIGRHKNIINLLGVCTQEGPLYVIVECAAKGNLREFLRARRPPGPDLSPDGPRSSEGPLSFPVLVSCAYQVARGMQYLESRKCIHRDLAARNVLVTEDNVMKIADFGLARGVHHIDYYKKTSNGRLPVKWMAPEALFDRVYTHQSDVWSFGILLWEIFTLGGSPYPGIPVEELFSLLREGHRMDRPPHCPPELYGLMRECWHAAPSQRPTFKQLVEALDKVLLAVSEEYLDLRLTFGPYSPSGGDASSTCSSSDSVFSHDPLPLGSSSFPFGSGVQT
Compound,inhibition [1] [%],inhibition [2] [%],inhibition [3] [%],inhibition [4] [%],inhibition [5] [%],inhibition [6] [%],inhibition [7] [%],inhibition [8] [%],inhibition [9] [%],inhibition [10] [%],inhibition [11] [%],inhibition [12] [%],inhibition [13] [%],inhibition [14] [%],inhibition [15] [%],inhibition [16] [%],inhibition [17] [%],inhibition [18] [%],inhibition [19] [%],inhibition [20] [%]
COc1cc2c(cc1Nc1nc(N3CCc4ccccc43)c3cc[nH]c3n1)N(C(=O)CN(C)C)CC2,0.78,-0.2,3.44,1.49,2.02,0.56,-1.35,-2.55,-2.82,1.61,1.54,-0.07,-1.83,1.18,1.69,2.22,1.91,1.68,-4.52,–
CS(=O)(=O)CCNCc1ccc(-c2ccc3ncnc(Nc4ccc(OCc5ccccc5)c(Cl)c4)c3c2)o1,0.28,2.49,11.5,-0.51,0.52,1.48,2.75,-3.65,1.7,0.02,2.01,7.69,39.4,-7.6,0.1,1.24,1.67,1.38,-1.06,-0.02
NCc1ccc(-c2nc(-c3ccc(Cl)c(O)c3)c(-c3ccncc3)[nH]2)cc1,2.75,4.3,32.8,19.8,70.6,-0.2,3.28,2.87,-1.84,0.69,5.26,5.85,37.7,0.84,–,–,–,–,6.34,1.92
CCc1cccc(NC(=O)Nc2ccc(Oc3ccc4nc(NC(=O)OC)[nH]c4c3)cc2)c1,-0.63,5.68,5.18,36.4,43.8,37.4,48,1.59,-2.46,10.6,21.4,0.83,-1.93,0.4,9.12,12.2,9.23,13.8,-5.43,-1.32
COc1cc2ncn(-c3cc(O[C@@H](C)c4ccccc4Cl)c(C(N)=O)s3)c2cc1OC,2.7,5.04,32.2,4.55,13.3,5.29,3.2,-3.12,-4.63,2.45,6,6.69,33.2,–,5.9,5.17,4.21,4.64,-0.12,2.45
COc1ccc(-c2nn3ncccc3c2-c2ccnc(Nc3ccc(Cl)c(C(F)(F)F)c3)n2)cc1,0.98,5.75,16.9,-1.35,1.63,-0.69,1.14,-1.91,1.02,0.79,3.05,7.39,46.2,0.91,3.94,4.03,3.98,3.99,-1.5,-1.1
O=C(Nc1n[nH]c2nc(-c3ccco3)c(Br)cc12)C1CC1,2.76,2.88,11.3,2.26,4.22,1.23,2.62,-1.82,-1.51,2.22,4.49,4.26,13.8,1.19,5.54,5.7,6.02,5.23,1.52,3.08
